# SKN-1 inh – blocks SKN-1 activity in C. elegans; AID 624304; 360,000 tested, 0.49% active; C. elegans VP596 Pgst-4::GFP/RFP ratio, acrylamide-induced, 24 h; inhibition, % at 21.8 µM;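 active means interference check ratio from 0.5 to 1.5 plus GFP to RFP signal ratio inhibition reaching or exceeding a fixed threshold, cut at about 30% in these data, passing the limit was not always enough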
# MPTP block – permeability transition pore inhibition. 360,000 tested, 1.4% active. isolated mouse mitochondria, Ca2+ swelling absorbance, 30 min. AID 602449. inhibition, % at 10 µM;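 active means inhibition of 50% or more, scaled per plate between neutral and stimulator controls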;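 further: 0% = DMSO wells given calcium and 100% = 1 mM EGTA wells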
# CFTR F508del cor – CFTR F508del correction in bronchial cells | activity (quench increase), % at 7.58 µM | CFBE cells, YFP halide quenching; stimulated with forskolin plus potentiator P3; % fluorescence drop versus neutral controls | 350,000 tested, 0.36% active;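 active means mean added fluorescence quench of at least 8% versus neutral control, with both replicates also reaching 8%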;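 further: cells transiently co-express mutant CFTR-F508del with the halide-sensitive YFP; corrector assay measuring rescue of mutant channel to the surface after 24 h compound exposure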
# ATG4B inh – inhibitors of human ATG4B cysteine protease; ATG4B cleavage of LC3-PLA2, NBD-HPC fluorescence, 1 h; inhibition, % at 8.33 µM; 340,000 tested, 0.51% active; AID 504462; in the data active means inhibition above about 40%
# CendR NRP1 mod – alters CendR peptide binding to human NRP-1. O14786. FAM-RPARPAR peptide binding to NRP-1, fluorescence polarization. inhibition, % at 25 µM. 360,000 tested, 0.85% active. AID 602438;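 active means inhibition or corrected inhibition above about 18%, plus a signal ratio from 0.5 to 1.5, limit read from the data, passing the limit was not always enough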
# Target sequence (O14786 whole entry, looked up): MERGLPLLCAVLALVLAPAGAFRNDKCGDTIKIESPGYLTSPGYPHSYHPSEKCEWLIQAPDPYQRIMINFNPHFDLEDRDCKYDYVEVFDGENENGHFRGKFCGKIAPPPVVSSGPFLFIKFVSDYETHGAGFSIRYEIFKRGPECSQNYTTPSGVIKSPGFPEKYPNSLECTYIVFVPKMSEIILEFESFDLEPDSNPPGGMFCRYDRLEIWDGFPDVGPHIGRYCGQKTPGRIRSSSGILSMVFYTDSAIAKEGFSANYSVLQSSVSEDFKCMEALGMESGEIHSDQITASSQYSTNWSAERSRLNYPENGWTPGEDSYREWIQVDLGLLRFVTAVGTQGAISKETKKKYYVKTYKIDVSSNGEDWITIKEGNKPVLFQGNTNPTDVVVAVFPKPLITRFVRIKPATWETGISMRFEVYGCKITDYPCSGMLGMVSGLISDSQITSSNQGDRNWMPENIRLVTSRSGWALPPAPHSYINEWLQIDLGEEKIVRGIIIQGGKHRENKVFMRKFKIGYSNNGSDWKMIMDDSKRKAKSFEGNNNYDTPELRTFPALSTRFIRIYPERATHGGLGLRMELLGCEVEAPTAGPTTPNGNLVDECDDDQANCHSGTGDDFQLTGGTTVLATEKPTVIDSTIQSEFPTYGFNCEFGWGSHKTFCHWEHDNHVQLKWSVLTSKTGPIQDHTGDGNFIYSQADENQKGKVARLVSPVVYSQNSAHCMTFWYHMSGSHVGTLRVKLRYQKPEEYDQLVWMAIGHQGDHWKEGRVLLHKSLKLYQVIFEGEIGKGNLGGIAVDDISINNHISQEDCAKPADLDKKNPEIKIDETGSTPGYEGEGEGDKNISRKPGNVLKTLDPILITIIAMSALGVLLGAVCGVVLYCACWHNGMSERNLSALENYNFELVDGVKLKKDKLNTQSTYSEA
# MPTP counter – membrane potential counter-screen of mitochondrial pore inhibitors. 5,000 tested, 78% active. AID 624504. inhibition, % at 10 µM. shares compounds with MPTP block. isolated mitochondria, Rhodamine 123 fluorescence; in the data active means inhibition above about 22%;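 further: 0% = DMSO vehicle and 100% = positive control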
# MPTP abs DR – MPTP inhibition, dose response swelling confirmation. shares compounds with MPTP block. isolated mitochondria swelling, absorbance. IC50, µM. 780 tested, 58% active. AID 651561; in the data active means IC50 below about 20 µM
# MPTP counter DR – counter-screen for mitochondrial permeability transition pore inhibitors, dose response | shares compounds with MPTP block | isolated mitochondria counterscreen, fluorescence read-out | IC50, µM | 780 tested, 49% active; in the data active means IC50 below about 80 µM
# * = called active by the depositor; i = inactive; . = not tested or not shown. The list is not random: actives were taken first. Their share in the collection is about 2.7%.
SMILES,SKN-1 inh,MPTP block,CFTR F508del cor,ATG4B inh,CendR NRP1 mod,MPTP counter,others
CC(C)(C)c1ccc(C(=O)Nc2nnc(Cc3c[nH]c4ccccc34)s2)cc1,1.3,7.6,-0.5,-6.5,-12.7,.,
COC(=O)CSc1nnc(C)c(=O)[nH]1,-6.0,-5.3,.,-13.8,10.9,.,
CSc1nc2ccc(NS(=O)(=O)c3ccc(Cl)s3)cc2s1,9.4,86.8*,.,-12.2,-3.7,76.6*,
O=C(Nc1cccc(Br)c1)c1ccc(CSc2ccccc2)cc1,-10.3,66.6*,0.8,18.3,39.9*,77.2*,
COCCn1c(C)cc(C(=O)CSc2nc(C)cc(C)c2C#N)c1C,-10.2,65.9*,.,-8.9,-3.0,4.2,MPTP abs DR=i;MPTP counter DR=58*
COC(=O)[C@@H]1[C@@H](CO)[C@@H]2Cn3c(ccc(C4=CCCC4)c3=O)[C@@H]2N1Cc1ccccn1,.,.,-0.2,.,.,.,
COc1ccc(-c2nc3ccc(C)cn3c2NCc2ccccc2)cc1SC1CCCCC1,-2.9,97.5*,.,9.8,-22.6,95.5*,
CCNC(=O)[C@@H]1[C@@H](CO)[C@@H]2Cn3c(ccc(-c4cccc(F)c4)c3=O)[C@@H]2N1Cc1nccs1,.,.,-0.6,.,.,.,
Cc1noc(C)c1S(=O)(=O)Nc1ccc2c(c1)C(=O)N([C@H](C)CO)C[C@@H](C)[C@@H](CN(C)Cc1ccccc1)OCCCC[C@H](C)O2,.,.,1.5,.,.,.,
O=C(COC(=O)C12CC3CC(CC(C3)C1)C2)Nc1nc2c(F)c(F)c(F)cc2s1,-3.9,70.4*,.,-5.0,30.9*,40.2*,
Cc1ccc(C(C)C)c(OCC(O)CN2CCc3ccccc3C2)c1 (stereo not given),-5.2,98.4*,-0.9,14.6,-0.6,91.5*,
CCN1/C(=C/c2ccc3cc(C)ccc3[n+]2CC)Sc2ccccc21,64.2,105.0*,-37.9,14.7,-283.9,96.3*,
C[C@@H]1CN([C@H](C)CO)S(=O)(=O)c2ccc(C#CC3CC3)cc2O[C@H]1CN(C)C(=O)CN(C)C,.,.,-1.4,.,.,.,
O=C(Nc1cc(Oc2ccccc2)cc([N+](=O)[O-])c1)C12CC3CC(C1)CC(n1cnc(Cl)n1)(C3)C2,12.6,81.9*,.,-16.5,-10.5,59.0*,
CCCCn1c(-c2ccco2)nc2oc3ccccc3c(=O)c2c1=O,-3.2,1.5,1.0,-4.3,-5.8,.,
COc1cccc(CCN2CCC(CNS(=O)(=O)c3cc(-c4cc(C)no4)ccc3C)CC2)c1,-7.9,78.8*,-1.2,-4.1,-5.4,8.6,MPTP abs DR=6.79*;MPTP counter DR=23.7*
COc1cccc(NC(=S)NC2CC(C)CC(C)(C)C2)c1 (stereo not given),5.0,64.4*,4.8,.,1.1,93.1*,
Cc1ccc(OCC(O)CNCc2ccc(F)cc2)cc1 (stereo not given),-16.8,85.4*,0.2,-9.0,8.5,-8.6,MPTP abs DR=9.15*;MPTP counter DR=>80
CCOC(=O)N1CCN(S(=O)(=O)c2ccc(C(=O)N(CCCN(C)C)c3nc4c(C)c(C)ccc4s3)cc2)CC1,7.7,75.1*,-0.4,-5.0,-13.1,-12.7,MPTP abs DR=5.55*;MPTP counter DR=>80
CC/C(=N\Nc1ccc([N+](=O)[O-])cc1)c1ccccc1,35.0*,64.7*,.,1.0,-55.5,63.5*,
CCCN(C)C[C@@H]1Oc2cc(C#CCC3CCCC3)ccc2S(=O)(=O)N([C@@H](C)CO)C[C@@H]1C,.,.,-1.8,.,.,.,
O=C(O)C1C2CCC(C2)C1C(=O)Nc1cccc([N+](=O)[O-])c1 (stereo not given),2.8,-1.0,-1.5,1.0,18.0,.,
CO[C@H]1CN(C)C(=O)c2ccc(NC(=O)C3CC3)cc2OC[C@@H](C)N(CCc2ccccc2)C[C@@H]1C,.,.,4.5,.,.,.,
CN1C(=O)c2cc(NC(=O)c3cccs3)ccc2OC[C@@H]2O[C@@H](CC(=O)O)CC[C@@H]21,.,.,1.0,.,.,.,
Cc1nc2c(Br)cc(Br)cc2cc1O,-2.9,99.4*,.,2.8,0.6,97.4*,
SMILES,SKN-1 inh,MPTP block,CFTR F508del cor,ATG4B inh,CendR NRP1 mod,MPTP counter,others
Cc1cccc(C)c1NC(=O)CNC(=O)C1CCCN(C(=O)c2ccc(Cl)cc2)C1 (stereo not given),-22.5,-0.3,-3.3,-6.7,-6.2,.,
Cc1ccc(CN2CCN(Cc3ccc(-n4cccn4)cc3)CC2CCO)cc1 (stereo not given),-11.1,0.1,.,-0.3,-3.7,.,
CCOC(=O)C(C)Sc1nc(=O)n2cc(C)ccc2n1 (stereo not given),1.6,2.1,0.4,2.2,-0.8,.,
CC1CCN(C2=C(NS(=O)(=O)c3ccc(Cl)cc3)C(=O)c3ccccc3C2=O)CC1,3.7,2.5,-1.8,-1.1,8.2,.,
CCCCCc1ccc(-c2cn(CN3C(=O)c4ccccc4C3=O)nn2)cc1,-1.4,71.2*,2.3,6.8,-21.7,10.9,MPTP abs DR=<0.2*;MPTP counter DR=<2.5*
CC(=O)N(C)c1nc(N)n(-c2ccccc2)n1,0.1,107.0*,-0.6,-0.3,-8.6,-3.3,MPTP abs DR=>100;MPTP counter DR=>80
CCOc1ccc(-n2c(C)cc(/C=C3/C(=N)N4C(=NC3=O)SN=C4S(C)(=O)=O)c2C)cc1,0.6,76.0*,5.2,22.5,-60.2,28.2*,
C[C@H](CO)N1C[C@H](C)[C@@H](CN(C)Cc2cccnc2)Oc2cc(C#CC3CCCCC3)ccc2S1(=O)=O,.,.,0.0,.,.,.,
O=C(CCNC(=O)c1ccco1)Nc1ccc(OC(F)F)c(Cl)c1,3.7,0.2,-2.1,-20.4,-3.4,.,
O=C(C[C@H]1CC[C@H]2[C@@H](COC[C@@H](O)CN2Cc2ccc(Oc3ccccc3)cc2)O1)N1CCOCC1,.,.,-1.1,.,.,.,
CCNC(=S)Nc1ccc(Cl)c(C(F)(F)F)c1,9.1,90.6*,.,-10.5,-9.6,95.0*,
CC(C)NC(=O)Nc1cccc2c1O[C@H](CN(C)Cc1ccc(Oc3ccccc3)cc1)[C@H](C)CN([C@H](C)CO)C2=O,.,.,-1.2,.,.,.,
CC1CCN(C(=O)N2c3ccccc3Sc3ccccc32)CC1,18.4,65.1*,.,5.6,-3.8,34.5*,
CCN(CC)c1ccc2nc3ccc(N)cc3[n+](-c3ccccc3)c2c1,88.6,53.8*,5.0,13.9,9.0,24.4*,
O=C(COC(=O)/C=C/c1ccc(F)cc1)NCc1ccco1,-11.8,-0.4,0.3,-7.4,-3.2,.,
CC(C1CC1)N(Cc1ccccc1)C(=S)Nc1cccc(C(F)(F)F)c1 (stereo not given),7.5,65.4*,2.5,12.2,-0.5,84.6*,
c1ccc(Nc2nc(-c3cccnc3)cs2)nc1,15.3,-0.5,.,5.7,6.8,.,
CO[C@@H]1CN(C)C(=O)c2cc(NC(=O)c3cccc(F)c3)ccc2OC[C@@H](C)N(CC2CC2)C[C@@H]1C,.,.,-1.4,.,.,.,
O=C(C[C@H]1CC[C@@H]2[C@H](COC[C@H](O)CN2C(=O)Nc2ccccc2)O1)NCCc1ccncc1,.,.,1.2,.,.,.,
CCCCCOc1ccc(Br)cc1CSC(=N)N,2.9,68.2*,2.2,15.8,34.9*,105.3*,
O=C(CCCCCCN1C(=O)c2ccccc2C1=O)Nc1nccs1,-13.7,66.4*,.,-7.3,10.9,-1.2,MPTP abs DR=>100;MPTP counter DR=>80

# Screens deposited in PubChem BioAssay by several laboratories.
